Laboratory results reported in PubChem BioAssay AID686979 (National Center for Advancing Translational Sciences (NCATS), 2013).
Values joined by “and” are separate entries in the source; they are usually repeats but may differ in a detail not shown here. Equal entries are not always repeated. In all, about 420,000 compounds went through this assay and about 50,000 (12%) were called active. Not shown: some 26% with an inconclusive outcome. Calls come from the whole dose curve; as a rule, active = well fitted inhibition curve with a large enough effect; inconclusive = small, poorly fitted or top-dose-only effect; inactive = flat fitted curve, though single readings scatter. The list comes from a sample in which actives are over-represented; it also holds similar structures and randomly drawn compounds. Where a call stands in place of a potency, no number is given.

Assay: qHTS for Inhibitors of human tyrosyl-DNA phosphodiesterase 1 (TDP1): qHTS in cells in presence of CPT; note: nearly all actives have a fitted effect of over 55% in size
Conditions: chicken DT40 Tdp1-/-;hTDP1 cells + 20 nM CPT, ATP luminescence, 48 h; series mostly up to 46.2 µM
Source text: Human tyrosyl-DNA phosphodiesterase 1 (TDP1) is a novel repair gene, and we propose to use it as a new target for anticancer drug development. TDP1 is not an essential protein, but under treatment with topoisomerase I poison (camptothecin: CPT), TDP1 works as a critical factor for cell survival. To directly identify novel TDP1 inhibitors active in a cellular environment, we have knocked-out the Tdp1 gene in chicken DT40 cells (Tdp1-/-) and generated a complemented counterpart cells that contains a stable transfection of the human TDP1 gene (Tdp1-/-;hTDP1 cells). For the primary screen, Tdp1-/-;hTDP1 cells will be exposed to small molecules in the presence or absence of CPT, and their growth kinetics will be evaluated after 48 hours by measuring ATP activity. […] The hit compounds will then be evaluated in the presence or absence of CPT using Tdp1-/- cells. […] In tertiary assays, biochemical gel-based assays will be used to assess whether the hit compounds specifically target TDP1. To this end, we have screened this cell line against the MLSMR in two primary screens. In one screen we add CPT and in the other we screen in the absence of CPT; this AID represents the screen where CPT was present. NIH Chemical Genomics Center [NCGC] NIH Molecular Libraries Probe Centers Network [MLPCN] MLPCN Grant: MH095538 Assay Submitter (PI): Yves Pommier, NCI
DT40-hTDP1 cells with 20 nM Camptothecin (add 20 microL of 1 mM CPT stock in 1 L of cell culture medium) were dispensed at 400 cells/5microL/well in tissue culture treated 1536-well white wall/solid bottom assay plates (Greiner Bio-One North America, NC, U.S.A.) using a Multidrop Combi 8 channel dispenser (Thermo Fisher, Waltham, MA, USA). 23 nL compounds and controls were transferred using the pin tool (Kalypsys, San Diego, CA, USA) to the assay plates. The assay plates were then incubated at 37 masculineC for a minimum 48 hr. Three microL of Cell Titer Glo solution was added to the plates and incubated at RT in dark for 30 min. Luminescence was read using ViewLux (Perkin Elmer) with 1 sec exposure slow speed, high gain and 2x binning.
Potency is the fitted concentration of half-maximal effect.

SMILES | Potency
COc1ccc(Nc2ncc(C(=O)N3CCN(c4ccccc4OC)CC3)c3ccccc23)cc1 | 29.1 µM (active) and 13 µM (active)
Cc1ccsc1/C=N/n1c(=S)[nH]nc(C)c1=O | 16.4 µM (active)
C/C(=N\NC(=O)Cc1ccccc1[N+](=O)[O-])c1cccnc1 | inactive
O=C1c2cccc3cccc(c23)C(=O)N1c1cccc(O)c1 | inactive
CC1CC(=S)Nc2ccccc2N1Cc1ccccc1 (configuration not stated) | inactive
CC(C)c1nc(CNC(=O)CC2C(=O)NCCN2Cc2cccc(F)c2F)cs1 (configuration not stated) | inactive
CS(=O)(=O)N1CCc2nc(-c3ccccc3)sc2C1 | inactive
COC(=O)c1ccc(NS(=O)(=O)c2cc3c4c(c2)C(C)C(=O)N4CCC3)cc1 (configuration not stated) | inactive
Cc1cc(=O)[nH]c(SCc2ccc(Cl)cc2)n1 | inactive
Cc1cccc(NC(=O)c2ccc([N+](=O)[O-])o2)c1 | 16.4 µM (active)
CCc1cc2c(SCC(=O)Nc3ncc(Cl)c(C)c3Cl)ncnc2s1 | inactive
Cc1cc(C)c(S(=O)(=O)c2ccccc2)c(OC(=O)c2c(F)cccc2Cl)n1 | inactive
COc1cc(Cl)c(NC(=O)C(NS(=O)(=O)c2cccs2)C(C)C)c(OC)c1 (configuration not stated) | inactive
COc1cc(Cl)c(S(=O)(=O)N2CCN(Cc3ccc4c(c3)OCO4)CC2)cc1Cl | inactive
O=C(O)CCc1cccnc1 | inactive
CCC(CC)C(=O)Nc1c2c(nn1-c1ccc(C)cc1)CS(=O)(=O)C2 | inactive
Cc1ccc(C(=O)CSc2ccccc2C(=O)O)cc1 | inactive
COc1ccc(Cl)cc1NC(=O)CCN1CCOCC1 | inactive
CC(NC(=O)Cn1cc(C(F)(F)F)cc(Cl)c1=O)c1ccccc1 (configuration not stated) | inactive
COc1ccc(C(=O)Nc2ccccc2C(=O)N/N=C/c2ccc(O)c(OC)c2)cc1 | 16.4 µM (active)
O=C(COC(=O)c1ccccc1SCC(=O)NC1CCCCC1)NC1CCCCC1 | inactive
CC1C(C)N(C(=O)CCl)c2ccccc2N1C(=O)CCl (configuration not stated) | 0.58 µM (active)
CCCCNC(=O)C(C)N(CCN(C)C)C(=O)CCCCCN1C(=O)NC(c2ccc(Cl)cc2)C(C(=O)OCc2ccccc2)=C1C (configuration not stated) | 7.31 µM (active)

SMILES | Potency
CN1CCN(Cc2c(C(=O)N3CCc4ccccc4C3)nc3ccc(Cl)cn23)CC1 | inactive
Cc1cc(C)n2nc(C(=O)OC(C)C(=O)c3cc(C)c(C)cc3C)nc2n1 (configuration not stated) | inactive
COC(=O)Cc1cnc(NC(=O)CSc2nc(C(C)C)cc(=O)[nH]2)s1 | inactive
COc1ccc(C(=O)NNC(=S)NC(=O)c2ccccc2)cc1 | 9.2 µM (active)
CCCNC(=O)c1cc(C2CCCCN2S(=O)(=O)c2ccc(C#N)cc2)on1 (configuration not stated) | inactive
N#Cc1ccc(-c2ccc3nccn3c2)cc1 | inactive
CSc1ccc(/C=C2\NC(=O)NC2=O)cc1 | inactive
Cc1cc(O)ccc1-c1cc(C(=O)NCc2cc(C(F)(F)F)cc(C(F)(F)F)c2)[nH]n1 | 18.4 µM (active)
C=CCn1c(P(C)(=O)O)nc2ccccc21 | inactive
Cc1cc(C)cc(NC(=O)C(c2ccccc2)N2CCN(CC(=O)N3CCCC3)CC2)c1 (configuration not stated) | inactive
CCC1OC(C2CC2)CC2=C1C(=O)OC(C)(C)O2 (configuration not stated) | inactive
O=C(NC(=S)Nc1ccc(Br)cc1F)C1CCCCC1 | inactive
COc1ccc2c(c1)c1nc3n(c(=O)c1n2CC(=O)Nc1ccccc1)CCS3 | inactive
COc1cc(/C=N/N=C(\N)c2nonc2N)cc(OC)c1OC | inactive
COc1ccc(-c2nc3ccccc3c(=O)n2CCc2ccc(O)cc2)cc1 | 14.6 µM (active)
COc1ccc(/C=C/c2nnc(NC(=O)C(C)C)s2)cc1 | inactive
Cn1c2ccccc2n2c(=O)c(=O)n(CC(=O)c3ccc(F)cc3)nc12 | inactive
Cc1ccc2[nH]c3c(=O)n(CC(=O)NC(C)C)ncc3c2c1 | inactive
CN(CC(=O)Nc1cccc(F)c1)C(=O)C1CSC2(C)CCC(=O)N12 (configuration not stated) | inactive
CCC(C)NC(=O)/C=C/c1ccc(S(=O)(=O)NCc2ccco2)cc1 (configuration not stated) | inactive
Cc1nn(-c2ccccc2)nc1C(=O)OCC(=O)N1CCCCC1C (configuration not stated) | inactive
Cc1ccc(-c2nc3ccccc3[nH]c2=O)cc1 | inactive
CC(=O)Nc1ccc(NC(=O)CSc2nnnn2-c2ccccc2F)cc1 | inactive

SMILES | Potency
O=C(COC(=O)c1cccs1)Nc1ccccc1Cl | inactive
O=C(Nc1ccccc1)O/N=C1\CCCCC1c1ccc([N+](=O)[O-])cc1[N+](=O)[O-] (configuration not stated) | inactive
CC(C)(C)N(Cc1ccccc1)C(=O)c1ccncc1 | inactive
COc1ccc(CNC(=O)CN2CCC(n3nnc4cc(F)ccc43)CC2)cc1 | inactive
O=C(NCc1ccccc1)C1CCCN(S(=O)(=O)c2cccs2)C1 (configuration not stated) | inactive
CN1OC[C@@H]2CN[C@H](c3ccc(-c4ccccc4)cc3)C[C@@H]21 | inactive
C[C@@H](C(=O)Nc1ccc2ccccc2c1)[C@@H]1C[C@@]1(C)[C@@H](NC(=O)c1cccnc1)c1ccccc1 | inactive
CCN(CC)C(=O)C1CCCN(Cc2cccc(Cl)c2)C1 (configuration not stated) | inactive
CC(=O)Nc1ccc(N2C(=O)CC(Sc3nccc(C)n3)C2=O)cc1 (configuration not stated) | inactive
Cc1ccc(S(=O)(=O)N2CCCCC2)cc1NC(=O)CCNC(=O)c1ccccc1 | inactive
O=C(CN1CCN(c2ncccn2)CC1)Nc1ccccc1C(F)(F)F | inactive
CN1CCC(N(C)S(=O)(=O)c2ccc(NC(=O)c3cccc(C#N)c3)cc2)CC1 | inactive
CCN(C(=O)CSc1nc(N)cc(=O)[nH]1)C1CCS(=O)(=O)C1 (configuration not stated) | inactive
O=C(C1CC(=O)N(C2CCCCC2)C1)N1CCN(c2ccccc2)CC1 (configuration not stated) | inactive
CC(C)Oc1ccc(C(CC(=O)N2CCOCC2)C(C)C)cc1 (configuration not stated) | inactive
COc1cc2c(cc1NC(=O)CN1CCN(S(=O)(=O)c3ccc(F)cc3)CC1)oc1ccccc12 | inactive
CCN1CCN(C(=O)c2cc3cc4ccc(OC)cc4nc3s2)CC1 | inactive
CCN1C(=O)[C@@H]2[C@@H](c3ccc(-c4cccc(Cl)c4)cc3)N3CCC[C@@]3(C(=O)OC)[C@@H]2C1=O | 14.6 µM (active)
O=C(CCC(=O)OCc1cccc(C(=O)Oc2ccccc2)c1)Nc1cccc2ccccc12 | inactive
COc1cn(CC(=O)Nc2cccc(C)c2C)c(CN2CCCCC2)cc1=O | inactive
O[C@@H]1C[C@H](c2ccccc2)N(Cc2cccs2)C[C@H]1n1cc(C2CC2)nn1 | inactive
